Bioassay records deposited in PubChem BioAssay by Broad Institute.
The sample as a whole holds a higher share of hits than the screen did.
IDE exosite FP – insulin-degrading enzyme (human) exo-site inhibition; purified IDE, FL-6b probe fluorescence polarization; stronger effect = lower value; z-score at 20 µM; 6.3% of 17,000 active; AID 1259349;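 active = z-score of -3 or lower, meaning strong loss of probe binding signal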;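 note: His-tagged human IDE residues 42-1019 made in E. coli with 30 nM FL-6b probe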
Target sequence (P14735 42-1019 limits assumed): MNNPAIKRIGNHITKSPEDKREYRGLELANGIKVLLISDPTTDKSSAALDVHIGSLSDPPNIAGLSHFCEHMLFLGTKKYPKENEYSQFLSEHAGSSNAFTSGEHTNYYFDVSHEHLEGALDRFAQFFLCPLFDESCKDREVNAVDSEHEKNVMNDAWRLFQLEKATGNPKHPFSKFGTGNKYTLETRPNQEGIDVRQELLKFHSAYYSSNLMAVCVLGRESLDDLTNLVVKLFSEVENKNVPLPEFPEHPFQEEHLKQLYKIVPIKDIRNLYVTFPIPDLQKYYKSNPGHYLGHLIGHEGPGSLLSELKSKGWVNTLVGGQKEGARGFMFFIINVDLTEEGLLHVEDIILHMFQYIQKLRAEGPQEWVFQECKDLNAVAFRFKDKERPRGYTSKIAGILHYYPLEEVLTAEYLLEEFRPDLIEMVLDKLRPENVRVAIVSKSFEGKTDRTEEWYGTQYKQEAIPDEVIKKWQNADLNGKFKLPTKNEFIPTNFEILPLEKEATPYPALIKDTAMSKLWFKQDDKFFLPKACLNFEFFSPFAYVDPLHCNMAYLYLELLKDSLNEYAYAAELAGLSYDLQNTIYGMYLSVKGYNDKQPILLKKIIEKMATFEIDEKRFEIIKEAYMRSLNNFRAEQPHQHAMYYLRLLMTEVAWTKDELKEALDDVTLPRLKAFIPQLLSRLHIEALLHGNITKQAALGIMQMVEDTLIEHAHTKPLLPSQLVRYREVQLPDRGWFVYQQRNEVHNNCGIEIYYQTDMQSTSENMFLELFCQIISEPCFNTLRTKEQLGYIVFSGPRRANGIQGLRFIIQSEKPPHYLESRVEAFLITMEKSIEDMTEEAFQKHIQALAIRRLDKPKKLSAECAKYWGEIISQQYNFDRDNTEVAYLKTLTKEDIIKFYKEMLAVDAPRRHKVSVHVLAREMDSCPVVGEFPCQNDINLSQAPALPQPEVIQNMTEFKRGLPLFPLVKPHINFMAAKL
* hit, by the source's call; ! = not active in a repeat.

SMILES | IDE exosite FP
COc1ccccc1-c1ccc([C@@H]2[C@H]3CN(C(=O)c4cccnc4)CCCCN3[C@H]2CO)cc1 | -4.7*
COc1ccc2c3c(n(C)c2c1)[C@H](CO)N(Cc1ccccc1)CC31CN(CC2CC2)C1 | -1.5
O=C(C1CCOCC1)N1CC(=O)N2[C@H](CO)[C@@H](c3ccc(/C=C/c4ccccc4)cc3)[C@@H]2C1 | -5.5*
CN1C(=O)c2cc(NC(=O)c3cccc(F)c3)ccc2OC[C@H]2O[C@H](CC(=O)NCC3CCCCC3)CC[C@@H]21 | -1.7
O=C(Cc1ccccn1)N1CC(=O)N2[C@H](CO)[C@@H](c3ccc(C#CCC4CCCC4)cc3)[C@H]2C1 | -1.4
COc1cccc(-c2ccc([C@H]3[C@H]4CN(C(=O)c5ccc6c(c5)OCO6)CCCCN4[C@H]3CO)cc2)c1 | 1.3
Cc1ccc(S(=O)(=O)Nc2ccc3c(c2)C(=O)N(C)[C@H]2CC[C@H](CC(=O)NCCc4ccncc4)O[C@H]2CO3)cc1 | -1.9
COC(=O)C[C@H]1CC[C@@H]2[C@H](COc3ccc(NS(=O)(=O)c4ccc(C)cc4)cc3C(=O)N2C)O1 | -1.2
COc1cccc(S(=O)(=O)Nc2ccc3c(c2)C(=O)N(C)[C@H]2CC[C@@H](CC(=O)NCC4CCCCC4)O[C@@H]2CO3)c1 | -3.2*
CC(=O)N1CC2(C1)[C@@H](c1ccc(-c3cccc(C#N)c3)cc1)[C@@H](CO)N2CCC(F)(F)F | -0.42
O=C(N[C@H]1C=C[C@H](CC(=O)N2CCN(c3ccccc3)CC2)O[C@H]1CO)c1ccccc1 | 2.2
O=C(CN1CCOCC1)N1CC(=O)N2[C@H](CO)[C@H](c3ccc(/C=C/c4ccccc4)cc3)[C@@H]2C1 | -8.7*
COc1ccc(S(=O)(=O)Nc2ccc3c(c2)CC(=O)N([C@H](C)CO)C[C@@H](C)[C@H](CN(C)C(=O)Nc2c(C)noc2C)O3)cc1 | 0.89
OC[C@@H]1[C@H](c2ccc(-c3ccccc3)cc2)[C@H]2CN(CCC(F)(F)F)CCCCN12 | 2.4
O=C(NC1CCCC1)N1CC(=O)N2[C@H](CO)[C@H](c3ccc(-c4ccccc4)cc3)[C@@H]2C1 | -5.7*
COc1cccc(-c2ccc([C@@H]3[C@H]4CN(C(=O)c5ccncc5)CC(=O)N4[C@H]3CO)cc2)c1 | -11*
CN(C)C(=O)c1cccc(-c2ccc([C@H]3[C@H]4CN(CCC(F)(F)F)CCCCN4[C@H]3CO)cc2)c1 | 2.9
O=C(Nc1cc(F)ccc1F)N1CC(=O)N2[C@H](C1)[C@H](c1ccc(-c3cccnc3)cc1)[C@@H]2CO | -1.8
COCC(=O)N1[C@H](C#N)[C@H](c2ccccc2C2=CCCC2)[C@@H]1CO | -0.79
COc1cccc(-c2ccc([C@@H]3[C@H]4CN(C(=O)c5ccc(F)cc5)CCCCN4[C@H]3CO)cc2)c1 | 0.86
C/C=C/c1ccc([C@H]2[C@H](CO)N3CCCCN(S(=O)(=O)c4ccc(F)cc4)C[C@@H]23)cc1 | 4.1
CCC(=O)N1CCCCN2[C@H](CO)[C@@H](c3ccc(-c4ccc(F)cc4)cc3)[C@@H]2C1 | 3.2
O=C(NC[C@H]1[C@@H](c2ccccc2)[C@H](CO)N1C(=O)Cc1ccncc1)C1CCC1 | 0.075
COc1ccc(-c2ccc([C@H]3[C@H]4CN(C(=O)C5CCC5)CC(=O)N4[C@H]3CO)cc2)cc1 | -0.16
O=C(C[C@H]1C[C@H]2c3cc(NS(=O)(=O)c4ccc(F)cc4)ccc3O[C@H]2[C@H](CO)O1)NCc1cccnc1 | 0.09
SMILES | IDE exosite FP
COCC(=O)N1[C@H](C#N)[C@H](c2ccccc2C2=CCCCC2)[C@@H]1CO | 1.8
O=C(Nc1cccc(Cl)c1)N[C@@H]1CC[C@H](CCn2cc(Cc3ccccc3)nn2)O[C@H]1CO | -0.15
O=C(C[C@H]1C[C@H]2c3cc(NC(=O)NC4CCCC4)ccc3O[C@H]2[C@@H](CO)O1)NCc1ccccc1F | -0.06
CN(C)C(=O)c1cccc(-c2ccc3c(c2)[C@@H]2[C@@H](CCN2C(=O)c2cnccn2)[C@H](CO)N3)c1 | 0.0065
COCC(=O)N1CC(=O)N2[C@@H](CO)[C@@H](c3ccc(C#CCc4ccccc4)cc3)[C@@H]2C1 | -4.7*
N#C[C@H]1[C@H](c2ccc(C#CC3CCCCC3)cc2)[C@@H](CO)N1C(=O)Nc1ccc(F)cc1 | 4.8
C[C@@H](NC(=O)C[C@H]1C=C[C@@H](NC(=O)c2cccnc2)[C@@H](CO)O1)c1ccccc1 | -0.63
COc1cccc(C#Cc2ccc([C@H]3[C@H]4CN(C(=O)Cc5ccccc5)CC(=O)N4[C@H]3CO)cc2)c1 | -1.8
O=C(c1ccccc1)N1CC(=O)N2[C@H](CO)[C@H](c3ccc(C#CC4CC4)cc3)[C@@H]2C1 | 1.3
COc1ccccc1CN1C[C@@H]2N[C@H](C1)C2c1ccc(-c2ccncc2)cc1 (some centres not stated) | 0.34
C[C@H](NC(=O)C[C@H]1CC[C@@H]2[C@@H](COc3ccc(NC(=O)C4CCOCC4)cc3C(=O)N2C)O1)c1ccccc1 | -0.8
CO[C@@H]1CN(C)C(=O)c2cc(NC(=O)c3cccc(F)c3)ccc2OC[C@H](C)N(C)C[C@H]1C | 0.59
COc1cccc(-c2ccc3c(c2)[C@H]2[C@H](CCN2S(=O)(=O)c2ccccc2F)[C@H](CO)N3)c1 | -0.16
O=C(NC1CCCCC1)N1CC(=O)N2[C@H](CO)[C@H](c3ccc(-c4cccc(F)c4)cc3)[C@H]2C1 | -13*
COCC(=O)N1CCCCN2[C@H](CO)[C@H](c3ccc(-c4cccc(C)c4)cc3)[C@@H]2C1 | 1.6
CCCNC(=O)N1C[C@@H]2N[C@H](C1)C2c1ccc(-c2ccccc2C)cc1 (some centres not stated) | -7.8*!
COc1ccc(C#Cc2ccc([C@@H]3[C@@H](CO)N4CCCCN(C)C[C@H]34)cc2)cc1 | 0.27
Cn1cnc(S(=O)(=O)N2CCCCN3[C@H](CO)[C@@H](c4ccc(-c5ccccc5F)cc4)[C@H]3C2)c1 | 2.5
C[C@H]1CN([C@@H](C)CO)C(=O)c2cc(NC(=O)C3CC3)ccc2O[C@H]1CN(C)S(=O)(=O)c1ccccc1 | 0.3
COc1cccc(-c2ccc([C@H]3[C@@H](CO)N4CCCCN(C(=O)c5ccc(F)cc5)C[C@@H]34)cc2)c1 | -0.66
COc1ccc(C#Cc2ccc([C@H]3[C@H](CO)N4CCCCN(S(=O)(=O)c5ccccc5)C[C@@H]34)cc2)cc1 | 4.7
COC(=O)C[C@H]1C[C@@H]2c3cc(NC(=O)c4ccc5c(c4)OCO5)ccc3O[C@@H]2[C@H](CO)O1 | -0.24
C[C@H](NC(=O)C[C@@H]1CC[C@H]2[C@H](COc3ccc(NS(=O)(=O)c4ccc(Cl)cc4)cc3C(=O)N2C)O1)c1ccccc1 | 0.21
N#Cc1cccc(-c2ccc(C3[C@@H]4CN(Cc5ccccc5)C[C@H]3N4)cc2)c1 (some centres not stated) | 1.1
C[C@@H]1CN([C@@H](C)CO)S(=O)(=O)c2ccc(C#CC3(O)CCCC3)cc2O[C@H]1CN(C)C(=O)Nc1cccc(F)c1 | 0.25
O=C(NC1CCCC1)N1CC(=O)N2[C@H](CO)[C@H](c3ccc(-c4ccncc4)cc3)[C@@H]2C1 | 0.54
O=C(C1CCCCC1)N1CC(=O)N2[C@@H](CO)[C@@H](c3ccc(-c4cccnc4)cc3)[C@@H]2C1 | -0.39
Cc1ccccc1-c1ccc([C@H]2[C@H]3CN(C(=O)c4ccccc4)CC(=O)N3[C@H]2CO)cc1 | 0.77
COC(=O)c1ccc(CN2CC(=O)N3[C@H](CO)[C@@H](c4ccc(-c5ccccc5F)cc4)[C@H]3C2)cc1 | 2.9
O=C(C1CCC1)N1CC(=O)N2[C@@H](CO)[C@H](c3ccc(C#Cc4cccc(F)c4)cc3)[C@@H]2C1 | -3.4*
